Laboratory results reported in PubChem BioAssay (NCI).
The panel holds about 79,000 compounds, 15% with a hit somewhere; the sample as a whole holds those more often. Unmarked numbers belong to inactive results. Active and inactive are the calls of the source. Rule as the data show it: active = growth inhibition above about 70%; inactive = the rest.

Key:
[1] = NCI Yeast Anticancer Drug Screen. Data for the mlh1 strain (AID 171);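 also: 0% = growth of vehicle-treated control cultures of the same strain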; settings: S. cerevisiae mlh1 strain growth inhibition, stronger effect = higher value
Outline: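 Yeast screen: mutant strain plus compound, growth scored against vehicle control wells.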

[2] = NCI Yeast Anticancer Drug Screen. Data for the sgs1 strain (AID 173);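 also: 0% = growth of vehicle-only control cultures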; settings: S. cerevisiae sgs1 mutant, stronger effect = higher value
Outline: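 Inhibition of yeast growth served as the measure. The mutant strain was treated with each compound, and growth was normalised to cultures receiving vehicle alone.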

[3] = NCI Yeast Anticancer Drug Screen. Data for the mlh1 rad18 strain (AID 175); settings: S. cerevisiae mlh1 rad18 strain growth inhibition, stronger effect = higher value
Outline: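 Compound-treated yeast growth, normalised to vehicle controls. Strain bears defined DNA repair mutations.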

[4] = NCI Yeast Anticancer Drug Screen. Data for the rad18 strain (AID 177); settings: S. cerevisiae rad18 mutant growth inhibition, stronger effect = higher value
Outline: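 Inhibition values reflect reduced yeast growth compared with vehicle-treated controls, using a strain engineered with a DNA damage repair defect.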

[5] = NCI Yeast Anticancer Drug Screen. Data for the rad52 strain (AID 147);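 also: 0% = growth of vehicle-treated control cultures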; settings: S. cerevisiae rad52 mutant growth inhibition, stronger effect = higher value
Outline: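 Genetically altered yeast (DNA damage repair defect) treated with compound; inhibition calculated relative to vehicle.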

[6] = NCI Yeast Anticancer Drug Screen. Data for the wt1 strain (AID 149);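 also: 0% = growth of vehicle-treated wt1 cultures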; settings: S. cerevisiae wt1 strain (SPY 50644) growth inhibition, stronger effect = higher value
Outline: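 wt1 strain grown with compound or vehicle; inhibition taken from the growth difference.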

[7] = NCI Yeast Anticancer Drug Screen. Data for the rad50EPP+ strain (AID 151);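 also: 0% = growth of vehicle-treated control cultures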; settings: S. cerevisiae rad50 mutant strain, stronger effect = higher value
Outline: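 Strain rad50EPP+; compound exposure; % growth inhibition vs vehicle.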

[8] = NCI Yeast Anticancer Drug Screen. Data for the rad50 strain (AID 155);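 also: 0% = growth of vehicle-only cultures of the same strain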; settings: S. cerevisiae rad50 strain growth inhibition, stronger effect = higher value
Outline: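 DNA repair mutant yeast, compound exposure, growth read-out; inhibition is taken relative to vehicle.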

[9] = NCI Yeast Anticancer Drug Screen. Data for the mec2-1 strain (AID 157); settings: S. cerevisiae mec2-1 strain, stronger effect = higher value
Outline: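 Cells of the genetically defined mec2-1 yeast strain are incubated with test compound. Inhibition of growth is calculated against vehicle-treated controls.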

[10] = NCI Yeast Anticancer Drug Screen. Data for the rad14 strain (AID 159);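 also: 0% = growth of vehicle-treated control cultures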; settings: S. cerevisiae rad14 strain growth inhibition, stronger effect = higher value
Outline: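 DNA repair-defective yeast, compound-exposed; % growth inhibition derived by comparison with vehicle-treated controls.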

[11] = NCI Yeast Anticancer Drug Screen. Data for the sgs1 mgt1 strain (AID 161);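 also: 0% = growth of cultures given vehicle only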; settings: S. cerevisiae sgs1 mgt1 strain, stronger effect = higher value
Outline: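 Inhibition of yeast growth, normalised to vehicle-treated controls, is reported for a strain bearing genetic alterations in DNA damage repair.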

[12] = NCI Yeast Anticancer Drug Screen. Data for the CLN2oe strain (AID 163);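 also: 0% = growth of vehicle-only control cultures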; settings: S. cerevisiae CLN2oe strain, stronger effect = higher value
Outline: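 Strain altered in cell-cycle control, incubated with compound; growth compared to solvent-treated controls.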

[13] = NCI Yeast Anticancer Drug Screen. Data for the cln2 rad14 strain (AID 165);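 also: 0% = growth equal to vehicle treated cultures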; settings: S. cerevisiae cln2 rad14 strain, stronger effect = higher value
Outline: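 The screen exposed genetically defined yeast (cln2 rad14) to test compounds and scored growth inhibition relative to vehicle-treated controls.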

[14] = NCI Yeast Anticancer Drug Screen. Data for the bub3 strain (AID 167); settings: S. cerevisiae bub3 mutant strain, stronger effect = higher value
Outline: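 In this screen, a yeast mutant lacking normal mitotic checkpoint function is challenged with compound. Relative growth versus vehicle gives the inhibition value.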

[15] = NCI Yeast Anticancer Drug Screen. Data for the wt2 strain (AID 169);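 also: 0% = growth of vehicle-treated yeast cultures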; settings: S. cerevisiae wt2 strain growth inhibition, stronger effect = higher value
Outline: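 Steps: yeast strain treated with compound; growth recorded; inhibition calculated relative to cultures given vehicle alone.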

[16] = NCI Yeast Anticancer Drug Screen. Data for the mgt1 strain (AID 153); settings: S. cerevisiae mgt1 mutant growth inhibition, stronger effect = higher value
Outline: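 Read-out: yeast growth inhibition vs vehicle control. Strain mgt1, drawn from a panel altered in DNA damage repair or cell cycle control.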

[17] = at 5.0 µM (retest, dose inferred, filed as 0.5)
[18] = at 50.0 µM (retest, dose inferred, filed as 5.0)

CN(C)CC(CN(C)C)C(=O)/C=C/c1ccc(Cl)cc1Cl
growth inhibition ([1]; at 33.0 µM): 99% (active)
growth inhibition ([1]; at 100.0 µM): 98% (active)
growth inhibition ([2]; at 1.2 µM): -2%
growth inhibition ([2]; at 3.7 µM): -2%
growth inhibition ([2]; at 11.0 µM): 5%
growth inhibition ([2]; at 33.0 µM): 98% (active)
growth inhibition ([2]; at 100.0 µM): 98% (active)
growth inhibition [3, 17]: 6%
growth inhibition [3, 18]: 99% (active)
growth inhibition ([3]; at 50.0 µM): 45%
growth inhibition ([4]; at 1.2 µM): -4%
growth inhibition ([4]; at 3.7 µM): -3%
growth inhibition ([4]; at 11.0 µM): 14%
growth inhibition ([4]; at 33.0 µM): 98% (active)
growth inhibition ([4]; at 100.0 µM): 97% (active)

Cc1cccc2c1C1c3c(C)cccc3C(CC(=O)O)CC1CC2 (stereo not drawn)
growth inhibition ([5]; at 1.2 µM): 13%
growth inhibition ([5]; at 3.7 µM): 92% (active)
growth inhibition ([5]; at 11.0 µM): 97% (active)
growth inhibition ([5]; at 33.0 µM): 95% (active)
growth inhibition ([5]; at 100.0 µM): 88% (active)
growth inhibition ([6]; at 1.2 µM): 2%
growth inhibition ([6]; at 3.7 µM): 77% (active)
growth inhibition ([6]; at 11.0 µM): 98% (active)
growth inhibition ([6]; at 33.0 µM): 96% (active)
growth inhibition ([6]; at 100.0 µM): 92% (active)
growth inhibition ([7]; at 1.2 µM): 15%
growth inhibition ([7]; at 3.7 µM): 25%
growth inhibition ([7]; at 11.0 µM): 53%
growth inhibition ([7]; at 33.0 µM): 66%
growth inhibition ([7]; at 100.0 µM): 48%
growth inhibition ([8]; at 1.2 µM): 13%
growth inhibition ([8]; at 3.7 µM): 90% (active)
growth inhibition [8, 17]: 22%
growth inhibition ([8]; at 11.0 µM): 97% (active)
growth inhibition ([8]; at 33.0 µM): 93% (active)
growth inhibition [8, 18]: 96% (active)
growth inhibition ([8]; at 50.0 µM): 99% (active)
growth inhibition ([8]; at 100.0 µM): 85% (active)
growth inhibition ([9]; at 1.2 µM): 5%
growth inhibition ([9]; at 3.7 µM): 61%
growth inhibition [9, 17]: 8%
growth inhibition ([9]; at 11.0 µM): 98% (active)
growth inhibition ([9]; at 33.0 µM): 96% (active)
growth inhibition [9, 18]: 98% (active)
growth inhibition ([9]; at 50.0 µM): 99% (active)
growth inhibition ([9]; at 100.0 µM): 90% (active)
growth inhibition ([10]; at 1.2 µM): 5%
growth inhibition ([10]; at 3.7 µM): 83% (active)
growth inhibition ([10]; at 11.0 µM): 98% (active)
growth inhibition ([10]; at 33.0 µM): 95% (active)
growth inhibition ([10]; at 100.0 µM): 90% (active)
growth inhibition [11, 17]: 11%
growth inhibition [11, 18]: 98% (active)
growth inhibition ([11]; at 50.0 µM): 99.5% (active)
growth inhibition ([12]; at 1.2 µM): 16%
growth inhibition ([12]; at 3.7 µM): 90% (active)
growth inhibition ([12]; at 11.0 µM): 99% (active)
growth inhibition ([12]; at 33.0 µM): 94% (active)
growth inhibition ([12]; at 100.0 µM): 88% (active)
growth inhibition [13, 17]: 6%
growth inhibition [13, 18]: 98% (active)
growth inhibition ([13]; at 50.0 µM): 98.8% (active)
growth inhibition ([14]; at 1.2 µM): 10%
growth inhibition ([14]; at 3.7 µM): 71% (active)
growth inhibition [14, 17]: 6%
growth inhibition ([14]; at 11.0 µM): 97% (active)
growth inhibition ([14]; at 33.0 µM): 95% (active)
growth inhibition [14, 18]: 96% (active)
growth inhibition ([14]; at 50.0 µM): 98.8% (active)
growth inhibition ([14]; at 100.0 µM): 87% (active)
growth inhibition ([15]; at 1.2 µM): 5%
growth inhibition ([15]; at 3.7 µM): 60%
growth inhibition ([15]; at 11.0 µM): 98% (active)
growth inhibition ([15]; at 33.0 µM): 96% (active)
growth inhibition ([15]; at 100.0 µM): 90% (active)
growth inhibition ([1]; at 1.2 µM): 6%
growth inhibition ([1]; at 3.7 µM): 71% (active)
growth inhibition ([1]; at 11.0 µM): 98% (active)
growth inhibition ([1]; at 33.0 µM): 97% (active)
growth inhibition ([1]; at 100.0 µM): 90% (active)
growth inhibition ([2]; at 1.2 µM): 10%
growth inhibition ([2]; at 3.7 µM): 75% (active)
growth inhibition ([2]; at 11.0 µM): 98% (active)
growth inhibition ([2]; at 33.0 µM): 96% (active)
growth inhibition ([2]; at 100.0 µM): 92% (active)
growth inhibition [3, 17]: 7%
growth inhibition [3, 18]: 97% (active)
growth inhibition ([3]; at 50.0 µM): 99.2% (active)
growth inhibition ([4]; at 1.2 µM): 11%
growth inhibition ([4]; at 3.7 µM): 69%
growth inhibition ([4]; at 11.0 µM): 98% (active)
growth inhibition ([4]; at 33.0 µM): 95% (active)
growth inhibition ([4]; at 100.0 µM): 88% (active)

N#CCC(=O)N/N=C(\c1ccccc1)C(c1ccccc1)C1(O)C(=O)Nc2c(Cl)ccc(Cl)c21 (stereo not drawn)
growth inhibition ([5]; at 1.2 µM): 0%
growth inhibition ([5]; at 3.7 µM): 0%
growth inhibition ([5]; at 11.0 µM): 3%
growth inhibition ([5]; at 33.0 µM): 9%
growth inhibition ([5]; at 100.0 µM): 11%
growth inhibition ([6]; at 1.2 µM): 0%
growth inhibition ([6]; at 3.7 µM): 0%
growth inhibition ([6]; at 11.0 µM): 0%
growth inhibition ([6]; at 33.0 µM): -1%
growth inhibition ([6]; at 100.0 µM): -3%
growth inhibition ([7]; at 1.2 µM): 2%
growth inhibition ([7]; at 3.7 µM): 10%
growth inhibition ([7]; at 11.0 µM): 15%
growth inhibition ([7]; at 33.0 µM): 24%
growth inhibition ([7]; at 100.0 µM): 32%
growth inhibition ([16]; at 1.2 µM): 1%
growth inhibition ([16]; at 3.7 µM): -1%
growth inhibition ([16]; at 11.0 µM): -3%
growth inhibition ([16]; at 33.0 µM): -2%
growth inhibition ([16]; at 100.0 µM): 19%
growth inhibition ([9]; at 1.2 µM): 3%
growth inhibition ([9]; at 3.7 µM): 4%
growth inhibition [9, 17]: -11%
growth inhibition ([9]; at 11.0 µM): 4%
growth inhibition ([9]; at 33.0 µM): 6%
growth inhibition [9, 18]: 36%
growth inhibition ([9]; at 50.0 µM): 41%
growth inhibition ([9]; at 100.0 µM): 11%
growth inhibition ([10]; at 1.2 µM): 3%
growth inhibition ([10]; at 3.7 µM): 7%
growth inhibition ([10]; at 11.0 µM): 10%
growth inhibition ([10]; at 33.0 µM): 27%
growth inhibition ([10]; at 100.0 µM): 39%
growth inhibition [11, 17]: 4%
growth inhibition [11, 18]: 39%
growth inhibition ([11]; at 50.0 µM): 51.8%
growth inhibition ([12]; at 1.2 µM): -1%
growth inhibition ([12]; at 3.7 µM): -2%
growth inhibition ([12]; at 11.0 µM): -2%
growth inhibition ([12]; at 33.0 µM): -8%
growth inhibition ([12]; at 100.0 µM): -11%
growth inhibition [13, 17]: 9%
growth inhibition [13, 18]: 10%
growth inhibition ([13]; at 50.0 µM): 6.8%
growth inhibition ([14]; at 1.2 µM): 2%
growth inhibition ([14]; at 3.7 µM): 5%
growth inhibition [14, 17]: 8%
growth inhibition ([14]; at 11.0 µM): 11%
growth inhibition ([14]; at 33.0 µM): 15%
growth inhibition [14, 18]: 30%
growth inhibition ([14]; at 50.0 µM): 30.3%
growth inhibition ([14]; at 100.0 µM): 24%
growth inhibition ([15]; at 1.2 µM): 0%
growth inhibition ([15]; at 3.7 µM): 8%
growth inhibition ([15]; at 11.0 µM): -3%
growth inhibition ([15]; at 33.0 µM): -3%
growth inhibition ([15]; at 100.0 µM): 1%
growth inhibition ([1]; at 1.2 µM): 0%
growth inhibition ([1]; at 3.7 µM): -1%
growth inhibition ([1]; at 11.0 µM): -1%
growth inhibition ([1]; at 33.0 µM): 0%
growth inhibition ([1]; at 100.0 µM): 18%
growth inhibition [3, 17]: 6%
growth inhibition [3, 18]: -6%
growth inhibition ([3]; at 50.0 µM): 69.2%
growth inhibition ([4]; at 1.2 µM): 3%
growth inhibition ([4]; at 3.7 µM): 8%
growth inhibition ([4]; at 11.0 µM): 15%
growth inhibition ([4]; at 33.0 µM): 24%
growth inhibition ([4]; at 100.0 µM): 39%
